Assay outcomes from PubChem.
Pol kappa inh-1 = inhibitors of human DNA polymerase kappa; Q9UBT6; Potency, µM (titrated, usually from 107 µM), for inactives: at the highest dose activity, negative = inhibition, actives largely listed as inhibitors; purified Pol kappa, fluorescent DNA synthesis assay, 10 min; 400,000 tested, 0.53% active; AID 588579; note: % is set by controls: 0 for no effect and ±100 for the full control effect
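50 nM final substrate added after 15 min RT preincubation of 10 nM Pol kappa with compound; fluorescence read at 0 and 10 min.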
Pol eta inh-1 = DNA polymerase eta (human) inhibition; Q9Y253; recombinant Pol eta, fluorescent DNA replication assay; Potency, µM (top dose mostly 114 µM), inactives show at the top dose activity change, negative = inhibition, hits mostly inhibitors; 390,000 tested, 1.2% active; AID 588591; note: % is set by controls: 0 for no effect and ±100 for the full control effect
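Fluorescent replication assay: 50 nM final substrate added after a 15 min room-temperature compound preincubation with 10 nM enzyme. Signal taken at 0 min and again at 10 min.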
POLI inh = blocks human DNA polymerase iota activity; 390,000 tested, 1% active; Q9UNA4; Pol iota fluorescent replication assay, 10 min; Potency, µM (series often up to 115 µM), without a hit: at the top dose activity, negative = inhibition, most hits filed as inhibitors
Target sequence (Q9UNA4 whole entry, looked up): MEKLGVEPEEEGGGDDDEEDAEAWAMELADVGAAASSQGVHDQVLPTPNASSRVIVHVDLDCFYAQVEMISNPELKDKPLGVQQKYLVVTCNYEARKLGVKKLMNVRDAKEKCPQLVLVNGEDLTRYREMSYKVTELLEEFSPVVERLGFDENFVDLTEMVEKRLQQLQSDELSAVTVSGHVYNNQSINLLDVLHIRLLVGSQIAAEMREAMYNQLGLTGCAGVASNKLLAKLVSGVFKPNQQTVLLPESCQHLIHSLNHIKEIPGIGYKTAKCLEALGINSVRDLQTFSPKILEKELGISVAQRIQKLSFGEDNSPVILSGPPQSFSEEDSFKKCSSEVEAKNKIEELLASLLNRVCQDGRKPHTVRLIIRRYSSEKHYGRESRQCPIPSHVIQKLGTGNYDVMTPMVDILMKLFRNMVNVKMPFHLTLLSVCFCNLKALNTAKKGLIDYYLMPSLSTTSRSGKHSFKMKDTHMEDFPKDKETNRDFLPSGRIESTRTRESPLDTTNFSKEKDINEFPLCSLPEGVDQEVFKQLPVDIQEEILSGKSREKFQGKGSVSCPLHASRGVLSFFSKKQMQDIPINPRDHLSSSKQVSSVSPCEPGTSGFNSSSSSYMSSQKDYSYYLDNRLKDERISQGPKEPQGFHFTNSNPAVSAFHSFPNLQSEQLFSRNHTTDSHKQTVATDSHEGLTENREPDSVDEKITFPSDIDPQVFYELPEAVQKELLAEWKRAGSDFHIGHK
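Pol iota at 10 nM preincubated 15 min with compounds at room temperature; reaction started with fluorescent substrate, 50 nM final. Fluorescence read kinetically at 0 and 10 min; buffer-only wells as negative control.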
Pol beta inh = blocks human DNA polymerase beta activity; Potency, µM (highest dose often 114 µM), for inactives: top-dose activity change, negative = inhibition, most hits filed as inhibitors; P06746; Pol beta primer extension/strand displacement, fluorescence kinetic; 340,000 tested, 1.3% active; note: % is set by controls: 0 for no effect and ±100 for the full control effect
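Homogeneous kinetic assay of primer extension and strand displacement by 10 nM Pol beta, preincubated 15 min at room temperature with compound before 50 nM substrate (final) was added. Read at 0 and 10 min; four-parameter Hill fit.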
TDP1 inh = TDP1 (human) enzyme inhibition; Q9NUW8; recombinant TDP1, AlphaScreen DNA substrate cleavage; Potency, µM (highest dose often 130 µM), for inactives: at the highest dose activity change, negative = inhibition, hits mostly inhibitors; 350,000 tested, 0.28% active; AID 485290; note: % is set by controls: 0 for no effect and ±100 for the full control effect; nearly all actives have a fitted effect of over 40% in size
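AlphaScreen read-out: signal falls as enzyme removes the 3' tyrosine-FITC from a 5'-biotinylated DNA oligo (15 nM, 5 min, RT). Enzyme was E. coli-made recombinant Tdp1 at 1 nM, exposed to compound for 15 min beforehand; beads 10 ug/ml, 10 min.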
PGK validate = blocks T. brucei phosphoglycerate kinase | 500 tested, 79% active | shares compounds with Pol kappa inh-1 | TbPGK coupled GAPDH assay, Kinase-Glo luminescence | Potency, µM (series often up to 57.5 µM), for the others: at the top dose activity change, negative = inhibition, usual class: inhibitors; note: % is set by controls: 0 for no effect and ±100 for the full control effect; nearly all actives have a fitted effect of over 65% in size
Pol iota confirm = Confirm cherry-picked inhibitors of human polymerase iota. shares compounds with Pol kappa inh-1. Pol iota primer extension, TAMRA/BHQ fluorescence. Potency, µM, most hits filed as inhibitors. 1,500 tested, 77% active
Pol kappa inh-2 = confirmation of human DNA polymerase kappa inhibitors | Potency, µM, usual class: inhibitors | shares compounds with Pol eta inh-1 | 920 tested, 76% active | AID 720501 | purified Pol-kappa, fluorescent strand-displacement substrate
Pol eta inh-2 = confirmation of human DNA polymerase eta inhibitors; shares compounds with Pol eta inh-1; AID 720502; Potency, µM, hits mostly inhibitors; 2,600 tested, 64% active; Pol eta primer extension, TAMRA/BHQ fluorescence, 10 min
Numbers without * were called inactive; ? = inconclusive; · = not tested or not shown; [ ] = another dose, or the depositor's remark. Only some compounds are listed: those with a hit (about 2.4% of all), similar ones and a draw of the others. Calls come from the whole dose curve; as a rule, active = well fitted curve in the direction sought with a large enough effect; inconclusive = small, poorly fitted or top-dose-only effect, or another doubt; inactive = no such curve, though single readings can be large; an effect the other way counts as inactive or inconclusive. Potency is the fitted concentration of half-maximal effect.

SMILES	Pol kappa inh-1	Pol eta inh-1	POLI inh	Pol beta inh	TDP1 inh	Pol iota confirm	Pol eta inh-2	others
COc1cc(C=NNc2nc3c([nH]2)c(=O)n(C)c(=O)n3C)ccc1O	-3%	-3%	26%	·	·	·	·
O=C(Nc1ccc(Cl)cc1Cl)[C@@H]1CC=C[C@@H]2CCN(C3CC3)C(=O)[C@@H]21	12%	·	12%	·	·	·	·
Cc1ccc(C(=O)NNC(=O)CSc2nnc3c(n2)[nH]c2ccc(F)cc23)cc1	-1%	79µM*	11%	5µM*	3%	19*	?	Pol kappa inh-2=19*
Cc1nn(-c2ccccc2)c(Cl)c1/C=N/Nc1ccc(S(=O)(=O)Nc2ccccc2C(=O)O)cc1[N+](=O)[O-]	?	35µM*	40µM*	45µM*	1%	?	43*	Pol kappa inh-2=24*
O=C(NNc1c(Cl)cccc1Cl)c1sc2ccccc2c1Cl	-13%	·	22%	·	·	·	·
O=C(COC(=O)Cc1ccc(Cl)cc1)NCc1ccco1	79µM*	8.9µM*	22µM*	·	11µM*	19*	19*	Pol kappa inh-2=11*
COc1ccc2[nH]c(=O)cc(C(=O)O)c2c1	?	14µM*	?	18µM*	22µM*	?	27*	Pol kappa inh-2=11*
CCN(CC)C1=CC2=CC(=C(C#N)C#N)CCC2CC1 (stereo not drawn)	-25%	-15%	?	3%	1%	·	·
COC(=O)CN1C(=O)S/C(=C/c2ccc(N3CCCCC3)o2)C1=O	-4%	?	?	4%	6%	·	·
COc1cc(NC(=O)c2nn(C)c3c2COc2ccccc2-3)cc(OC)c1OC	-1%	-18%	-16%	-29%	3%	·	·
O=C(/C=C/c1ccco1)NCC1OCCc2ccccc21 (stereo not drawn)	35µM*	13µM*	14µM*	14µM*	·	42*	43*
COc1ccccc1/C=C\C(=O)OC[C@@H]1CCCN2CCCC[C@H]12	·	·	·	·	8%	·	·
CCCC[N+](C)(C)CCC(=O)NC(C)(C)CS(=O)(=O)[O-]	-27%	13µM*	?	20µM*	-5%	·	76*	PGK validate=?
COc1ccc(/C=C/C(=O)OCC(=O)NCc2ccco2)cc1OC	?	50µM*	22µM*	40µM*	?	?	?
Cc1ccc(S(=O)(=O)N2CCN(c3ccnc(-c4cccs4)n3)CC2)cc1	-10%	·	6%	·	·	·	·
NS(=O)(=O)c1cc(C(=O)NC2CCSc3ccccc32)ccc1Cl (stereo not drawn)	0.79µM*	-100%	1.3µM*	0.32µM*	1.3µM*	0.6*	0.6*	PGK validate=0.15µM*;Pol kappa inh-2=0.27*
CCOC(=O)c1ccc(N/N=C/c2cc(Br)cc([N+](=O)[O-])c2O)cc1	1%	25µM*	100%	-27%	11%	67*	?
CCc1sc(-c2cc3ccccc3oc2=O)nc1-c1ccc(C)cc1	4%	·	31%	·	·	·	·
O=c1c2ccccc2c(C=Nc2cccc(O)c2)c(O)n1-c1ccc2c(c1)OCO2	-22%	13µM*	?	40µM*	-8%	?	?
O=C1CCCC(O)=C1N=Nc1cccc(C(=O)O)c1	50µM*	10µM*	14µM*	10µM*	?	34*	27*
NS(=O)(=O)c1ccc(NC(=O)Cc2cccs2)cc1	1%	-12%	108%	-6%	·	·	·
CCc1ccccc1NC(=O)c1cnc2sc(N3CCCC3)nn2c1=O	-24%	-10%	-12%	-24%	6%	·	·
O=C1Nc2c(Cl)cc(Cl)cc2C1=O	?	?	?	·	·	·	?
O=C(N/N=C/c1ccc(-c2ccc(S(=O)(=O)Nc3ncccn3)cc2)o1)c1cc2ccccc2cc1O	4.5µM*	0.89µM*	1.3µM*	13µM*	·	17*	4.8*	PGK validate=?;Pol kappa inh-2=3.8*
O=C1COc2ccc(C(=O)COC(=O)/C=C/c3ccc(Br)o3)cc2N1	18µM*	1.6µM*	20µM*	·	·	21*	67*
SMILES	Pol kappa inh-1	Pol eta inh-1	POLI inh	Pol beta inh	TDP1 inh	Pol iota confirm	Pol eta inh-2	others
CNC(=O)C1CCC(Cn2c(=O)c3sccc3n(CC(=O)N3CCC(C)CC3)c2=O)CC1 (stereo not drawn)	0%	-2%	10%	-1%	-2%	·	·	PGK validate=-17%
O=C1C=CC(=O)N1c1ccccc1N1C(=O)C=CC1=O	?	?	40µM*	·	·	?	?
CCCCC1CCC(C(=O)N2CC(=O)Nc3ccc(C)cc3C2c2ccc(F)cc2)CC1 (stereo not drawn)	-21%	-14%	54%	1%	6%	·	·
COc1ccc(NC(=O)CSc2nc3c(oc4ccccc43)c(=O)n2-c2ccccc2)cc1OC	-3%	-10%	5%	-1%	0%	·	·
O=C(NC(NC(=S)Nc1ccc(F)c([N+](=O)[O-])c1)C(Cl)(Cl)Cl)C(c1ccccc1)c1ccccc1 (stereo not drawn)	-17%[60.1 µM]	·	·	·	17%	·	·
O=C(O)CCNc1ccc(NCCC(=O)O)c2c1C(=O)c1ccccc1C2=O	22µM*	4.5µM*	13µM*	13µM*	·	19*	11*	PGK validate=16µM*
S=C(NCc1ccco1)NCc1ccco1	?	?	?	·	·	·	?
Cc1nc(S/C(=C/c2ccc(-c3ccc(C(=O)O)cc3)o2)C(=O)O)n[nH]1	?	18µM*	-95%	35µM*	4µM*	42*	19*
CS(=O)(=O)N1N=C(c2ccco2)CC1c1ccco1 (stereo not drawn)	79µM*	22µM*	?	?	·	53*	30*	Pol kappa inh-2=19*
O=C(CCCN1C(=O)/C(=C\c2ccco2)SC1=S)Nc1ccc(O)cc1C(=O)O	22µM*	4.5µM*	8.9µM*	?	5%	34*	27*
COc1ccc(-c2coc3cc(O)ccc3c2=O)c(OC)c1O	-1%[60.1 µM]	·	·	·	14%[56.1 µM]	·	·
